# In PubChem BioAssay AID1745847 (National Center for Advancing Translational Sciences (NCATS), 2022):
# Values joined by “and” are separate entries in the source; they are usually repeats but may differ in a detail not shown here. Equal values may be shown once. The whole screen tested about 2,100 compounds, of which about 670 (32%) were called active. Inconclusive results (about 50%) are left out. This is one part of the list. Unmarked numbers belong to inactive results. Calls follow the shape of the dose curve; as a rule, active = well fitted inhibition curve with a large enough effect; inconclusive = small, poorly fitted or top-dose-only effect; inactive = no such curve, though single readings can be large or run the other way.
# Experiment: CMV-Luciferase Counterscreen for Inhibitors of ATXN expression; also: nearly all actives have a fitted effect of over 55% in size
# Settings: HEK-293 CMV-luciferase reporter, luminescence, 24 h; series mostly up to 57.5 µM
# % is scaled to controls: 0 for no effect and ±100 for the full control effect; potency is read from the fitted curve at half-maximal effect.
SMILES,Potency,"activity change, negative = inhibition"
C/C(=N\NC(=O)C1CCCN(S(=O)(=O)c2ccccc2)C1)c1ccccn1 (centres undefined),1.41 µM (active),
CC(=O)N/N=C/c1cc(C(C)(C)C)cc(/C=N/NC(C)=O)c1O,3.16 µM (active),
OC[C@@H]1CN(Cc2ccc(-c3ccccc3)cc2)C[C@H](n2cnc3c(NC4CCC4)ncnc32)O1,10 µM (active),
Cc1ccc(/C=C2\SC(=S)N(CCCC(=O)NC3CCCC3)C2=O)cc1,2.51 µM (active),
COC(=O)Cc1[nH]n(-c2nc3ccccc3s2)c(=O)c1C(C)=Nc1ccc(C)cc1,0.501 µM (active),
CCOC(=O)c1c(NC(=O)COC(=O)c2ccccc2NC)sc(C(=O)N(C)C)c1C,,-21.4% [at 11.4 µM]
CNC(=O)c1sc(N2N=C3/C(=C/c4ccccc4)CCCC3C2c2ccccc2)nc1C (centres undefined),7.94 µM (active),
COc1ccc(CC(=O)Nc2nc(-c3ccc(OC)c(OC)c3)cs2)cc1OC,3.55 µM (active),
O=c1cc(N2CCN(c3ccccc3)CC2)[nH]c(=O)n1C1CCCCC1,inactive,
COc1cccc(CN(C)C(=O)CNC(=O)c2ccc(-c3ccccc3)cc2)c1OC,5.01 µM (active),
Cc1ccc(NC(=O)/C=C/c2ccc(S(=O)(=O)N3CCOCC3)cc2)cc1S(=O)(=O)N(C)C,2.51 µM (active),
CCC(=O)OC1(C(C)=O)CCC2C3CCC4=CC(=O)CCC4(C)C3CCC21C (centres undefined),inactive,
CN(/N=C/c1cc(Br)cc(Br)c1O)c1cccc(C(F)(F)F)n1,11.2 µM (active),
CCCCC1C(=O)CC[C@H]2[C@@H]1CC(=O)[C@@H]2C/C=C\CCCC(=O)O (some centres undefined),,4.23% [at 11.4 µM]
COc1ccc(Nc2oc(COc3ccccc3OC)nc2C#N)cc1,3.55 µM (active),
CCOC(=O)c1ccc(/C=C2/C=C(c3ccccc3)N(c3ccc(Cl)c(C(=O)O)c3)C2=O)cc1,12.6 µM (active),
Cc1ccc2[nH]c(=O)c(CN(CCCN(C)C)C(=O)Nc3cccc(Cl)c3)cc2c1,inactive,
NS(=O)(=O)c1ccc(CCNC(=O)COC(=O)/C=C/c2cc(Br)ccc2F)cc1,,-4.52% [at 11.4 µM]
CN(C)CCNc1ccc(CO)c2sc3ccc(O)cc3c(=O)c12,0.631 µM (active),
CCc1ccc(NC(=O)C2CCN(S(=O)(=O)c3ccc4c(c3)CC(C)N4C(C)=O)CC2)cc1 (centres undefined),3.16 µM (active),
CN[C@H]1C[C@H]2c3[nH]c4ccc(-c5ccc(OC)cc5)cc4c3CCN2C(=O)[C@H]1[C@H](C)O,3.55 µM (active),
COc1cc([N+](=O)[O-])cc(/C=N/NC(=O)C(C)Nc2cccc3ccccc23)c1O (centres undefined),,8.76% [at 11.4 µM]
CCCCCn1c(=O)c2ccccc2n2c(CCl)nnc12,25.1 µM (active),

SMILES,Potency,"activity change, negative = inhibition"
CC(=O)Oc1ccc(N(C(C)=O)S(=O)(=O)c2cccs2)c2ccccc12,25.1 µM (active),
COC(=O)c1ccc(N2CCOCC2)c(NC(=O)Nc2cccc(OC)c2)c1,,2.86% [at 11.4 µM]
O=C(Nc1nc2cc(Cl)ccc2s1)C1CCCN(S(=O)(=O)c2cccc3cccnc23)C1 (centres undefined),25.1 µM (active),
COc1cccc(/C=N/NC(=O)c2ccc(-c3ccccc3)cc2)c1O,2 µM (active),
Cc1ccc(Cl)cc1N1CCN(C(=O)CCS(=O)(=O)c2ccc3c(c2)NC(=O)CO3)CC1,14.1 µM (active),
O=C(Nc1ccc2oc(=O)ccc2c1)c1ccc(-c2cccc(Cl)c2)o1,inactive,
CC(=O)N1c2ccc(S(=O)(=O)N3CCC(C(=O)Nc4cccc(C(F)(F)F)c4)CC3)cc2CC1C (centres undefined),8.91 µM (active),
COC(=O)[C@H]1C[C@H](OC(=O)NC2CC2)[C@@]2(O)CN(S(=O)(=O)c3ccc(C)cc3)CC2[C@H]1C(=O)OC (some centres undefined),,4.52% [at 11.4 µM]
CC(C)CC(=NNC(=O)c1ccncc1)c1cc(Cl)ccc1O,0.282 µM (active),
OC(c1cc(-c2cccc(Cl)c2)nc2ccccc12)C1CCCCN1 (centres undefined),22.4 µM (active),
Cc1ccc(OCC(O)Cn2c(=N)n(CCN3CCCCC3)c3ccccc32)cc1 (centres undefined),inactive,
NNc1ncnc2scc(-c3ccc(Cl)cc3)c12,25.1 µM (active),
O=C(CSc1nnnn1-c1ccccc1)Nc1nsc(-c2ccccc2)n1,inactive,
NC(=S)n1[nH]c(-c2ccc([N+](=O)[O-])cc2)c(N=Nc2cccc(Cl)c2)c1=O,3.55 µM (active),
CN(C)CCNC(=O)c1ccc(Cl)c2cc3ccccc3nc12,10 µM (active),
O=C(CN1CCCC1)N/N=C/c1c(O)ccc2ccccc12,1.78 µM (active),
CCCCOc1ccccc1NC(=O)Cn1c(-c2nonc2N)nc2ccccc21,inactive,
COc1cccc(CNc2nc3cc(-c4ccc(C(=O)N5CCN(C)CC5)cc4)sc3c(=O)n2C)c1,12.6 µM (active),
CC1(C)C(C=C(Cl)Cl)C1C(=O)Nc1ccc([N+](=O)[O-])cc1 (centres undefined),20 µM (active),
C=CCc1cccc(/C=N/NC(=O)CCCNc2ccc(C)cc2)c1O,15.8 µM (active),
CCn1c2ccccc2c2cc(/C=N/NC(=O)c3ccc(O)cc3)ccc21,inactive,
NC(=O)N/N=C/c1c(O)ccc2oc3c(c12)CCCC3,inactive,
Cn1nnnc1Sc1ncnc2scc(-c3cccs3)c12,11.2 µM (active),

SMILES,Potency,"activity change, negative = inhibition"
CC(C)(C)c1ccc(Oc2ccc(N)cc2)cc1,3.98 µM (active),
CCc1ccc(NC(=O)COc2ccc(/C=C(/C#N)c3nc4ccccc4[nH]3)cc2OC)cc1,3.55 µM (active),
C=CCc1cccc(/C=N/NC(=O)CCC(=O)Nc2ccc(F)cc2)c1O,3.98 µM (active),
Cc1cc(Cl)c(C(=O)Nc2cccc(C(F)(F)F)c2)c(C)n1,17.8 µM (active),
Cc1cc(C)cc(C(=O)N(NC(=O)Nc2ccc(Cl)cc2)C(C)(C)C)c1,22.4 µM (active),
COc1cc2c(O)c3c(c(-c4ccc5c(c4)OCO5)c2cc1OC)C(=O)OC3,,16.4% [at 11.4 µM]
Cc1ccc(S(=O)(=O)N(Cc2ccccc2)c2ccccc2C(=O)NCc2ccco2)cc1,22.4 µM (active),
COc1cc(OC)cc(-c2cc3nc(C)c(CCC(=O)NCc4ccccc4)c(C)n3n2)c1,11.2 µM (active),
N=c1c2c(n(Cc3ccc(Cl)cc3)c3c1CCC3)CCC2,0.708 µM (active),
O=c1c2ccccc2sc2nc(CCl)nn12,,-24% [at 11.4 µM]
Cn1c(-[n+]2c(-c3ccccc3)cc(-c3ccccc3)cc2-c2ccccc2)nc2c([N+](=O)[O-])cccc21,,0.1% [at 11.4 µM]
Cc1cccc(OCCSc2nc3ncnc(N)c3[nH]2)c1,inactive,
CCc1nc2ccc(C(=O)Nc3cc(-c4ccccc4)ccc3OC)cn2c1N(CC)CC(=O)N(C)C,31.6 µM (active),
CC1(C(=O)NCc2ccccc2Br)CCN1C(=O)Cc1ccc(-c2ccccc2)cc1 (centres undefined),20 µM (active),
O=C(Nc1ccccc1Cl)N1CCCN(c2nc(-c3ccccc3)ns2)CC1,14.1 µM (active),
O=C(c1ccc(F)cc1F)C1CCN(c2ccc([N+](=O)[O-])cn2)CC1,4.47 µM (active),
CC1CCCN(S(=O)(=O)c2ccc(C(=O)Nc3nnc(-c4ccccc4Cl)o3)cc2)C1 (centres undefined),1.26 µM (active),
CCN(CC)c1nc(-c2ccccn2)nc(-c2ccccc2)c1C#N,7.08 µM (active),
Cc1ccc(-c2cn(-c3ccc(OC(F)F)cc3)c3[n+]2CCCCC3)cc1,12.6 µM (active),
COc1ccc(C(CCNC(C)c2ccccc2)c2ccc(F)cc2)cc1 (centres undefined),inactive,
CCn1c2ccccc2c2cc(NC(=O)COC(=O)C3CCC(=O)N3)ccc21 (centres undefined),inactive,
CCCC(=O)NC(c1ccc(C(C)C)cc1)c1ccc2cccnc2c1O (centres undefined),0.355 µM (active),
Cc1ccc(OCC(=O)c2cc(C)n(Cc3cccs3)c2C)c([N+](=O)[O-])n1,3.98 µM (active),

SMILES,Potency,"activity change, negative = inhibition"
CCOC(=O)c1cnc(-n2nc(C)cc2C)nc1NC1CCCC1,1.78 µM (active),
Cn1cc(/C=C/c2cc[n+](C)cc2)c2cc(F)ccc21,11.2 µM (active),
N=c1n(CCCOc2ccccc2Cl)c2ccccc2n1CC(N)=O,inactive,
C/C(=N\NC(=O)Cc1ccc(Cl)cc1)c1ccccc1O,11.2 µM (active),
O=C(/C=C\c1ccccc1)NCC(=O)N/N=C/c1ccc(O)cc1O,25.1 µM (active),
O=c1c(Cc2ccccc2)c(O)nc2n1CCS2,inactive,
CCCCC(=O)NC(c1ccc(Cl)cc1Cl)c1ccc2cccnc2c1O (centres undefined),0.794 µM (active),
O=C(Cc1ccccc1)N/N=C/c1cc(Br)cc(Br)c1O,2.51 µM (active),
COc1ccccc1NC(=S)NC(=O)c1ccc(Cn2cc(Br)cn2)cc1,inactive,
CCc1ccc(N2CC(C(=O)N/N=C/c3cc([N+](=O)[O-])ccc3O)CC2=O)cc1 (centres undefined),10 µM (active),
C[n+]1c2cc(N)ccc2cc2ccc(N)cc21,8.91 µM (active) and 3.55 µM (active),
Cc1nc(SCC(=O)Nc2ccc(S(=O)(=O)N3CCOCC3)cc2)c2c(C)c(C)sc2n1,2.82 µM (active),
O=C(CCCOc1ccc(Cl)cc1Cl)N/N=C/c1ccccc1O,2.51 µM (active),
NS(=O)(=O)c1ccc(CCNc2ccn3nc(-c4cccc(C(F)(F)F)c4)cc3n2)cc1,31.6 µM (active),
O=[N+]([O-])c1cc(Cl)c(O)c2ncccc12,8.91 µM (active),
O=C(Nc1ccc(Cl)cc1)Nc1ccc(N2CCCC2)c(S(=O)(=O)Nc2ccccc2Cl)c1,3.98 µM (active),
Cc1cc(C)n(-c2nc(NCCN(C)C)c3c4c(sc3n2)COC(C)(C)C4)n1,,-12.1% [at 11.4 µM]
CN1CCC(N(C)C(=O)c2ccc(Cl)c(S(=O)(=O)N3CCc4ccccc43)c2)CC1,inactive,
O=C(CSc1ccc2c(c1)OCCO2)Nc1ccc(Cl)cn1,inactive,
O=[N+]([O-])c1ccc(O)c2ncccc12,7.08 µM (active),
